From the supplement of paper PMC6555819

Tested on: PXR homodimer (NR concentration 270 nM)
Test: PBM binding z-score (relative to random genomic background probes); higher = stronger binding; sequences stand for … in GC…GCGATTGACAGCGTAGAATGAAGG
In short: (§1)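 On custom Agilent 4×180K arrays, double-stranded probes with 34-nt variable regions carried direct-repeat seeds, single-nucleotide variants, half-site ablations or random human genomic background. Ligand-free nuclear receptor dimers were applied for 1 h, and binding was read with antibodies against each partner (one per run). Binding z-scores come from regression-normalized fluorescence, with the random background probes as reference.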

| Sequence | PBM binding z-score |
| --- | --- |
| CCTTACGGATCACGAGGTTATAGCACGACGAGCG | 0.695 |
| TCAGACAGGTGAAGATAACTCAGGTACGCAGTCG | 0.241 |
| TAGCCTAGGTCATTGGCCCAGTATAGTACGCATC | -0.0601 |
| ACTCGCAGGCCAAGGGTCACTCAAGATTAGTCCG | -0.231 |
| CAAACTAGGTCACGAAAGGTCGAAGTCGAATGAC | 1 |
| TCTCGGAGGACACGACGGTCAGAGCTTTCCAGAG | -0.626 |
| CCGAGTAGGTTATGGGGCATTCAAGCAACGGTGA | -0.292 |
| TTACCAACGTGAAGGTCGTTGATCCCTCTGTAGA | 0.561 |
| TCTATTAGTTGGAGGGCAACCGACGAGTCCGTTT | 1.11 |

Tested on: RARa:RXR (NR concentration 270 nM, RXRa partner concentration 90 nM)
Test: as above
In short: as §1

| Sequence | PBM binding z-score |
| --- | --- |
| CGTACTAGGTCAAGGACAGTGAATCTCCGCACGC | 2 |
| AGAATGAGGTTATACGTAGATCAGGGAAGAAAGT | 1.82 |
| CCTTACGGGTCACTGACACGTTATAGCATTTGGA | 3.98 |
| CGAACTATGTCATTGACAGGACAGTGAATAGTAA | 0.317 |
| AGAACGAGGGCAATGAATTGATAGCACGGGTGGC | 0.568 |
| TCTTGTAGATCAAAGGTTAAGGAAGCCGAAGCCT | 2.9 |
| GCTCACGGGTCAAAGGTTATAGCATGAATAGAAT | 8.47 |
| ATCTCTAGGTAACAAGTTCTGTGAAAGAGAGGAC | 0.67 |
| GCTCGGAGGACAAGGTCAGAACTTTGTCCGTAGA | 2 |
| CCTTACGGATCACTGACAGGTTATAGCATTTGGA | 0.397 |
| ATACCAAGGTGATCGTGAGGTCGTTGGTACTAAC | 2.43 |
| ATCTCTAGGTAACAAGTTCAGTGACAGAGAGGAC | 1.11 |
| TAGCCTAGGTCATTTAGGGGCCAGTATAGAAAGC | 3.45 |
| CGTCCAAGGTCAATGCTAGTTCAGTGAAAGCATT | 4.79 |
| CCTACTGGGGCAAAAAGGTCATTGATGCCGATAA | 5.35 |
| ACAGACAGGTGAGTGAAGGTAACTAAGCTGGACG | 0.0664 |
| CAAACTAGGTCAAGTTCAAAGTCGGTTTGTGCCA | 3.97 |
| CAAACTAGGTCAAGAGGTCATAGTCCGCTTCCCG | 7.42 |
| ACAGACAGTTGATGAAGGTAACTCAGGCTATCAT | 0.287 |
| ATCTCTAGGTAAAGATGGTTCAGTGAATGCAAAT | 0.492 |

| Sequence | PBM binding z-score |
| --- | --- |
| TCTAACAGGCCAGAGGGTCACTCAAGAGGTACGG | 2.6 |
| TCTGGCAGGCCAGAGGGTCACTCAAGAGGTACGG | 2 |
| ACGGACAGGTGAGTGAAGGTAACTCAGCTGGACG | 0.477 |
| CCTACTGTGCCACGAAAGGTCATTGATTCAGTGA | 5.05 |
| ATCGAAAGGCCGAGGTGAGTATAGAGAAAGGGAA | 0.0364 |
| ATCGAAAGGTCGAGGTGCGTATAGAGAAAGGGAA | 3.2 |
| ACTATTAGTTGAGACGAGGGGAACCGATAGGTTG | -0.00202 |
| TCTATTAGTTGATTAGGTCAACCGAAACAGCGGA | 2.56 |
| GCTGCTAGGTCAACTGATGGTCAGCTTAAGCTCG | 3.1 |
| GGAGCGAGGGCATTCGAGTTGATAGCATGGCGAT | 1.1 |
| CAAACTAGGTCACGAAAGGTCAAACTCGAATGAC | 7.97 |
| CCTTACGGATCACGAGGTTATAGCACGACGAGCG | 1.36 |
| TCAGACAGGTGAAGATAACTCAGGTACGCAGTCG | 0.891 |
| TAGCCTAGGTCATTGGCCCAGTATAGTACGCATC | 2.29 |
| ACTCGCAGGCCAAGGGTCACTCAAGATTAGTCCG | 4.23 |
| CAAACTAGGTCACGAAAGGTCGAAGTCGAATGAC | 5.45 |
| TCTCGGAGGACACGACGGTCAGAGCTTTCCAGAG | -0.317 |
| CCGAGTAGGTTATGGGGCATTCAAGCAACGGTGA | 0.26 |
| TTACCAACGTGAAGGTCGTTGATCCCTCTGTAGA | 1.13 |
| TCTATTAGTTGGAGGGCAACCGACGAGTCCGTTT | 0.737 |
